# Laboratory results as given in PMC7862700, “An all-to-all approach to the identification of sequence-specific readers for epigenetic DNA modifications on cytosine”.
# Key:
# Assay in all cases: DAPPL (digital affinity profiling via proximity ligation, sequencing); 10 mM Tris-HCl pH 7.5, 50 mM NaCl, 1 mM DTT, 4% glycerol, room temperature, 30 min; GST-TFs on glutathione beads, 16-mer random dsDNA library, 0.1% formaldehyde crosslink after washing; high values mean tight binding
# FLI1 = molecular target: T1, FLI1 (Homo sapiens, UniProt Q01543 1-452); details: protein: recombinant; tags: N-terminal GST; dsDNA, one strand shown
# T1 sequence: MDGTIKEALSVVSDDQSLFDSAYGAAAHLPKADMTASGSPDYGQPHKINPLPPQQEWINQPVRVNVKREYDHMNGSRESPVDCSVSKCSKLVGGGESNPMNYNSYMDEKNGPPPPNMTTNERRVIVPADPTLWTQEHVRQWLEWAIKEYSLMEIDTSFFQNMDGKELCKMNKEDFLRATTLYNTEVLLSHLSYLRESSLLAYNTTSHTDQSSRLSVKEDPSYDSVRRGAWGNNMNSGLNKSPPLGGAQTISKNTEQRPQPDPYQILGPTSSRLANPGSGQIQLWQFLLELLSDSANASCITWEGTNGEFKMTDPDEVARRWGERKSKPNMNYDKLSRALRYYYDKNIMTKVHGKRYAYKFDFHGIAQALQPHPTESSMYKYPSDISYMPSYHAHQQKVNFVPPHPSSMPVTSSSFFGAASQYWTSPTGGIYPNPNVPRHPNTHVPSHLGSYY
# Procedure, shortened: (§1)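 After expression in yeast as GST fusions, human transcription factors were bound to glutathione beads, DNA-barcoded and mixed with a tag-only sample. The pools were incubated with 200 nmole of a 16-mer random double-stranded DNA library in Tris/NaCl/DTT/glycerol buffer (30 min, room temperature), washed and crosslinked with 0.1% formaldehyde. Proximity ligation with BsaI/T4 ligase ran for 1 h at 37 °C, before PCR amplification and sequencing on an Illumina NextSeq500. Binding signal is a hexamer's read frequency for a factor divided by its frequency for the tag-only sample.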
# ELK1 = molecular target: T2, ELK1 (Homo sapiens, UniProt P19419 1-428); details: protein: recombinant; tags: N-terminal GST; dsDNA, one strand shown
# T2 sequence: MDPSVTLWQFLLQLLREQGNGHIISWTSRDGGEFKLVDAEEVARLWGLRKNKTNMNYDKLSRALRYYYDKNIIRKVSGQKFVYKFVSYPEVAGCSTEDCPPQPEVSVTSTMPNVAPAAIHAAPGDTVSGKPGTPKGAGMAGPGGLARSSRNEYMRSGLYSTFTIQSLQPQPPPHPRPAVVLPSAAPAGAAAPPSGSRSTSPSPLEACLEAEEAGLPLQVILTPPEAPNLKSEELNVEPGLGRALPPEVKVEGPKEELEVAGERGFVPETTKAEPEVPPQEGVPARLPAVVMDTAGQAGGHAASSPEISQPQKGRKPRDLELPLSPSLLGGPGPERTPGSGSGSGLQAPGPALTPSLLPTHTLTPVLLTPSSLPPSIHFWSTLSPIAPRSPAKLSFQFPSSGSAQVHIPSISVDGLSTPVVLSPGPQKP
# Procedure, shortened: as §1
# GABPA = molecular target: T3, GABPA (Homo sapiens, UniProt Q06546 1-454); details: protein: recombinant; tags: N-terminal GST; dsDNA, one strand shown
# T3 sequence: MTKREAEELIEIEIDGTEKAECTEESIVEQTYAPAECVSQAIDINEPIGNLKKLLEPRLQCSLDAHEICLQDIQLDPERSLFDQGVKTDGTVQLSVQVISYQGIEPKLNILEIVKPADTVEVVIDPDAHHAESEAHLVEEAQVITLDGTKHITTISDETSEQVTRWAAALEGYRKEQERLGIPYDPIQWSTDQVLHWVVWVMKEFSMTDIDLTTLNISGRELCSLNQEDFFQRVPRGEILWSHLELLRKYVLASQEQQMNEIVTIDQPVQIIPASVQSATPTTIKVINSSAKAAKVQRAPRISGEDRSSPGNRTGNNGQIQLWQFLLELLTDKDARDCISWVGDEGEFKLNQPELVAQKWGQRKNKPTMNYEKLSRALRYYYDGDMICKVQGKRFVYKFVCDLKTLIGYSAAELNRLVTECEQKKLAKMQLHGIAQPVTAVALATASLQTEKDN
# Procedure, shortened: as §1
# ERG = molecular target: T4, ERG (Homo sapiens, UniProt P11308 1-479); details: protein: recombinant; tags: N-terminal GST; dsDNA, one strand shown
# T4 sequence: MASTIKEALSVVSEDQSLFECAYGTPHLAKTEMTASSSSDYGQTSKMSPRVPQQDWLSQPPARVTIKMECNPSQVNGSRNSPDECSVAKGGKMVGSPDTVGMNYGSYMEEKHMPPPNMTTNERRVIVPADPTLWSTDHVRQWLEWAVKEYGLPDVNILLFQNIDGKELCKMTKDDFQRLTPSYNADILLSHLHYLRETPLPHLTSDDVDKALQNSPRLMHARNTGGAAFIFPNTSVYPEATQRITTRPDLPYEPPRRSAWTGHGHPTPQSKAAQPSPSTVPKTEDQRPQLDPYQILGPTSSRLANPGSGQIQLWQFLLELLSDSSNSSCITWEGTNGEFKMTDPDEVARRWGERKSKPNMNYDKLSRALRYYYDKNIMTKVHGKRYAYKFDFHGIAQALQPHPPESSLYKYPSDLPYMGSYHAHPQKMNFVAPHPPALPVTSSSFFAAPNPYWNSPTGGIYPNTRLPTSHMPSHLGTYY
# Procedure, shortened: as §1
# ELF1 = ELF1 (Homo sapiens, UniProt P32519 1-619); details: protein: recombinant; tags: N-terminal GST; dsDNA, one strand shown
# Procedure, shortened: as §1
# EHF = molecular target: T5, EHF (Homo sapiens, UniProt Q9NZC4 1-300); details: protein: recombinant; tags: N-terminal GST; dsDNA, one strand shown
# T5 sequence: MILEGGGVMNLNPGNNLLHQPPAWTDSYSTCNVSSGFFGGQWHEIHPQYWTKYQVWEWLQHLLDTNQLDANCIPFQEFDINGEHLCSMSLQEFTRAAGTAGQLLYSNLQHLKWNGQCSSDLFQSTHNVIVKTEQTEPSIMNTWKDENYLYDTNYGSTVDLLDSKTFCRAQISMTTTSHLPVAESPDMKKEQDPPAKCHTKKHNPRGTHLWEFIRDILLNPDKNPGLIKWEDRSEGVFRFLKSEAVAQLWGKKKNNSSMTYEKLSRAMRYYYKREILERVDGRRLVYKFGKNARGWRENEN
# Procedure, shortened: as §1
# SPI1 = SPI1 (Homo sapiens, UniProt P17947 1-270); details: protein: recombinant; tags: N-terminal GST; dsDNA, one strand shown
# Procedure, shortened: as §1
# SPIB = SPIB (Homo sapiens, UniProt Q01892 1-262); details: protein: recombinant; tags: N-terminal GST; dsDNA, one strand shown
# Procedure, shortened: as §1
# ELK3 = molecular target: T6, ELK3 (Homo sapiens, UniProt P41970 1-407); details: protein: recombinant; tags: N-terminal GST; dsDNA, one strand shown
# T6 sequence: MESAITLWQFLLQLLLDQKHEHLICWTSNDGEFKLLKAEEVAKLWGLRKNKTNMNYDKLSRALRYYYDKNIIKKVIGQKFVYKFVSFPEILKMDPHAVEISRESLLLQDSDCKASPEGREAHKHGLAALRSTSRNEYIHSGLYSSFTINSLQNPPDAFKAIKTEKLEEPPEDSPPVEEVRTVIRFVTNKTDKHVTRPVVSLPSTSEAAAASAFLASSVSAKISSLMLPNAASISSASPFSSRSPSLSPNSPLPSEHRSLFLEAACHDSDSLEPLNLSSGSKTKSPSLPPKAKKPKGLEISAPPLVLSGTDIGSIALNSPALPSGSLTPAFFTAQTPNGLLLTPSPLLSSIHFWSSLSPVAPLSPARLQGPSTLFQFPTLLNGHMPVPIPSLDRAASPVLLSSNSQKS
# Procedure, shortened: as §1
# FEV = molecular target: T7, FEV (Homo sapiens, UniProt Q99581 1-238); details: protein: recombinant; tags: N-terminal GST; dsDNA, one strand shown
# T7 sequence: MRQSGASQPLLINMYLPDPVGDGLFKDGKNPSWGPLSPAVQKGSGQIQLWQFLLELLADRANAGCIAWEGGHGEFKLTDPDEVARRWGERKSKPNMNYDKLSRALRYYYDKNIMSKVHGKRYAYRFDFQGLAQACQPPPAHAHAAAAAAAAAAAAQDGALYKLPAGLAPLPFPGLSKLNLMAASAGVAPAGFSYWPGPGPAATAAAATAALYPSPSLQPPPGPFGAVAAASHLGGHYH
# Procedure, shortened: as §1
# ETV5 = ETV5 (Homo sapiens, UniProt P41161 1-510); details: protein: recombinant; tags: N-terminal GST; dsDNA, one strand shown
# Procedure, shortened: as §1
# HSF1 = HSF1 (Homo sapiens, UniProt Q00613 1-529); details: protein: recombinant; tags: N-terminal GST; chain copies: 3; dsDNA, one strand shown
# Procedure, shortened: as §1
# SPIC = molecular target: T8, SPIC (Homo sapiens, UniProt Q8N5J4 1-248); details: protein: recombinant; tags: N-terminal GST; dsDNA, one strand shown
# T8 sequence: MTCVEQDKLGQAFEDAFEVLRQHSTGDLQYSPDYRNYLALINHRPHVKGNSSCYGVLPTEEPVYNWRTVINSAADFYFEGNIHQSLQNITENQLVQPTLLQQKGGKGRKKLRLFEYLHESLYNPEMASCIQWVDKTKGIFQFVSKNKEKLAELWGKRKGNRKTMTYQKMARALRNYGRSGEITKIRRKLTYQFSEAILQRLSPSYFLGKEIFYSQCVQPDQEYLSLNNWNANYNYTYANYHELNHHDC
# Procedure, shortened: as §1
# ELF4 = ELF4 (Homo sapiens, UniProt Q99607 1-663); details: protein: recombinant; tags: N-terminal GST; dsDNA, one strand shown
# Procedure, shortened: as §1
# ELK4 = molecular target: T9, ELK4 (Homo sapiens, UniProt P28324-2 1-405); details: protein: recombinant; tags: N-terminal GST; dsDNA, one strand shown
# T9 sequence: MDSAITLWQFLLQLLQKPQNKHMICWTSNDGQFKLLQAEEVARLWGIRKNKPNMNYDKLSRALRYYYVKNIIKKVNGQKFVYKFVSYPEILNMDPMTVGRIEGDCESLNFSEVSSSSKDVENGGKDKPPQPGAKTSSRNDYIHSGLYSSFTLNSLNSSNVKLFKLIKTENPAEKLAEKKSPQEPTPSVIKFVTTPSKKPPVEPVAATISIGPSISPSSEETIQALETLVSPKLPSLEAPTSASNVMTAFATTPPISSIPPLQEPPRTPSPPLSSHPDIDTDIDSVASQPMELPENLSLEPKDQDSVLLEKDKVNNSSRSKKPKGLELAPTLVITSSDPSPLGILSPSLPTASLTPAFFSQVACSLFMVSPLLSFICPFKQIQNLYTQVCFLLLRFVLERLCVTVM
# Procedure, shortened: as §1
# ETV2 = molecular target: T10, ETV2 (Homo sapiens, UniProt O00321 1-342); details: protein: recombinant; tags: N-terminal GST; dsDNA, one strand shown
# T10 sequence: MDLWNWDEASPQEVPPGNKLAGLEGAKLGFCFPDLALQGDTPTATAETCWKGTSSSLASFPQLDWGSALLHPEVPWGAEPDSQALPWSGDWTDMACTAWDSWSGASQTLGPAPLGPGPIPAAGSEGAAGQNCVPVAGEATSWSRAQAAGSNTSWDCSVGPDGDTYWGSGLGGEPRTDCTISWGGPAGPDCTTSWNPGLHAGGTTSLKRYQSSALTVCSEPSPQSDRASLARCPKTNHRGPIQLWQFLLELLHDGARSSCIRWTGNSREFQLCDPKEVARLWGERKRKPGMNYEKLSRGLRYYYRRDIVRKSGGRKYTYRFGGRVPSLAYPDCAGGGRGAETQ
# Procedure, shortened: as §1
# ELF3 = molecular target: T11, ELF3 (Homo sapiens, UniProt P78545 1-371); details: protein: recombinant; tags: N-terminal GST; dsDNA, one strand shown
# T11 sequence: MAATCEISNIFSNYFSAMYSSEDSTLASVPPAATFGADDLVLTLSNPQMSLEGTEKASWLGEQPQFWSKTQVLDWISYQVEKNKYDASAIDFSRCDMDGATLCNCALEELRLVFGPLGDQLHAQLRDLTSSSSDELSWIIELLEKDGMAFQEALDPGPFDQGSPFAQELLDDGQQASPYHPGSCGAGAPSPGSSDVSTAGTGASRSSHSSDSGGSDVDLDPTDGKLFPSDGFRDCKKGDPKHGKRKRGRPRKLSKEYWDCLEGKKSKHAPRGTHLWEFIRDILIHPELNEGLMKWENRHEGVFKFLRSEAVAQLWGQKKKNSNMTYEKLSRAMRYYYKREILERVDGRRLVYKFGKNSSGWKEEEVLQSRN
# Procedure, shortened: as §1
# CRX = CRX (Homo sapiens, UniProt O43186 1-299); details: protein: recombinant; tags: N-terminal GST; dsDNA, one strand shown
# Procedure, shortened: as §1
# ETV1 = ETV1 (Homo sapiens, UniProt P50549 1-477); details: protein: recombinant; tags: N-terminal GST; dsDNA, one strand shown
# Procedure, shortened: as §1
# Chain of HSF1 (Q00613 whole entry): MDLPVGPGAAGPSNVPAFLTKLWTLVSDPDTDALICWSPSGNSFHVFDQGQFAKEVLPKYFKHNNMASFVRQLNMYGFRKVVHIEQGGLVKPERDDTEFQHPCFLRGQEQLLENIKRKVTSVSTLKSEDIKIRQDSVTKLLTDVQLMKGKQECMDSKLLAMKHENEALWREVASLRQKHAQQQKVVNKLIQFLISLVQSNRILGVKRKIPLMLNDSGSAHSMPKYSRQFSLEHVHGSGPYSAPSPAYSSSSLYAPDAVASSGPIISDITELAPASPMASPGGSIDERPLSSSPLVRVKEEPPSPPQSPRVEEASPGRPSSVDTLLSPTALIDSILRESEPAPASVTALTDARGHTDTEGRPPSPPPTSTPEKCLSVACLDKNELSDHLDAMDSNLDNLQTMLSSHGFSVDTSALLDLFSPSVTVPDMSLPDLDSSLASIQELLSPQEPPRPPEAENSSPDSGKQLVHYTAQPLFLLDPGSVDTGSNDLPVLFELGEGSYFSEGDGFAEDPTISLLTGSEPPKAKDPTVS
# Chain of ETV1 (P50549 whole entry): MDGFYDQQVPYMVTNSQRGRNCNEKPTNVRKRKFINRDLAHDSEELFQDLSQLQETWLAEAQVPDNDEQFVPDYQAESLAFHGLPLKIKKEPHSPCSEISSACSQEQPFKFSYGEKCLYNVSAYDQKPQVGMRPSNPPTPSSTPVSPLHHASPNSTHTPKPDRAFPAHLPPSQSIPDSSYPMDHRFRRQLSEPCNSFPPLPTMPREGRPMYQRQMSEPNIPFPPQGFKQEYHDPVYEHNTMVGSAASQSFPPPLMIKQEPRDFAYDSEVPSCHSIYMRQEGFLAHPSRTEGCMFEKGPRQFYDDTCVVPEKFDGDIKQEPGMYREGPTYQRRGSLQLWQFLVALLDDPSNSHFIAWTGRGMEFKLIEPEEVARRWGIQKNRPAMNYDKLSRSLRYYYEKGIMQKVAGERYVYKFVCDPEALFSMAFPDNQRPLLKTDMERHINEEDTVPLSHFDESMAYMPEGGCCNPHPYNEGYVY
# Chain of ELF4 (Q99607 whole entry): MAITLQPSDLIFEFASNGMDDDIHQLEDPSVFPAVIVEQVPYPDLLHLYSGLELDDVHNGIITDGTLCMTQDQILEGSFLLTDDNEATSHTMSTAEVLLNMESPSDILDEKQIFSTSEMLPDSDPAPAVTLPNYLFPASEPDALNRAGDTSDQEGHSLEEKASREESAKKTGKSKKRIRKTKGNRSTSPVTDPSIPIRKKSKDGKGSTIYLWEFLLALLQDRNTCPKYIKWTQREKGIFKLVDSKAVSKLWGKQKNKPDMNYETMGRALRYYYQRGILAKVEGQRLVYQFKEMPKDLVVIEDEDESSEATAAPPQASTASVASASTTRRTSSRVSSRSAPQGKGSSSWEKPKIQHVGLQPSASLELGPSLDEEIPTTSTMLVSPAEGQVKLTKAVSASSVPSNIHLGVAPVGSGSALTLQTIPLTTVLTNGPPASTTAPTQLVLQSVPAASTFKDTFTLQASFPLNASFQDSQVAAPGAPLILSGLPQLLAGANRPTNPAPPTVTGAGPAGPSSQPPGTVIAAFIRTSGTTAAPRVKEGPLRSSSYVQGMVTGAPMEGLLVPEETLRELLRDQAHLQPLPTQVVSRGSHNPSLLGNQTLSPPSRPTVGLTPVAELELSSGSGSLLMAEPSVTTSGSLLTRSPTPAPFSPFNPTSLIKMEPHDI
# Chain of ELF1 (P32519 whole entry): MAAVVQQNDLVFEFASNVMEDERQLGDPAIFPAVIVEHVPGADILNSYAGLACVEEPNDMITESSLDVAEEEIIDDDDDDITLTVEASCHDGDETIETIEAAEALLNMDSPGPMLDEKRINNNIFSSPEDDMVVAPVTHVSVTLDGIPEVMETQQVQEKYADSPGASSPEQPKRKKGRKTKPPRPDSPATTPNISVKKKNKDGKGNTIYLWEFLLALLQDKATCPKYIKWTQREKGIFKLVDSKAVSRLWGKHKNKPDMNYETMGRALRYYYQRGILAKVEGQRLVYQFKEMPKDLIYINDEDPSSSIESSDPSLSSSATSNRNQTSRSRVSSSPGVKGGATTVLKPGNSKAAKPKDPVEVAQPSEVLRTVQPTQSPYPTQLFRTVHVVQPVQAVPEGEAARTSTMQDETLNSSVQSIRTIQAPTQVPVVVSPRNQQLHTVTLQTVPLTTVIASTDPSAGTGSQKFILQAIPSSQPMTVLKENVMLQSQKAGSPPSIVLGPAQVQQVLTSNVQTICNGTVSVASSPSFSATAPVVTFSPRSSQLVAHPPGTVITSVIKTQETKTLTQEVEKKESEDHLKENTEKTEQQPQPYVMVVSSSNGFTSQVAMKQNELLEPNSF
# Chain of SPIB (Q01892 whole entry): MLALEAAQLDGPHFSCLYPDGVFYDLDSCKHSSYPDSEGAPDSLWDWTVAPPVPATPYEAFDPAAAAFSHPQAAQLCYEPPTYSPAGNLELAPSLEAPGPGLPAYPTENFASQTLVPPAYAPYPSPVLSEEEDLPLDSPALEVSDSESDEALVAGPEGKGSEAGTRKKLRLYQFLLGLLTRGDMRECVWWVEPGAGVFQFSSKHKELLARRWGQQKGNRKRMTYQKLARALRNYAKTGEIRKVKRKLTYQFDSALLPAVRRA
# Chain of ETV5 (P41161 whole entry): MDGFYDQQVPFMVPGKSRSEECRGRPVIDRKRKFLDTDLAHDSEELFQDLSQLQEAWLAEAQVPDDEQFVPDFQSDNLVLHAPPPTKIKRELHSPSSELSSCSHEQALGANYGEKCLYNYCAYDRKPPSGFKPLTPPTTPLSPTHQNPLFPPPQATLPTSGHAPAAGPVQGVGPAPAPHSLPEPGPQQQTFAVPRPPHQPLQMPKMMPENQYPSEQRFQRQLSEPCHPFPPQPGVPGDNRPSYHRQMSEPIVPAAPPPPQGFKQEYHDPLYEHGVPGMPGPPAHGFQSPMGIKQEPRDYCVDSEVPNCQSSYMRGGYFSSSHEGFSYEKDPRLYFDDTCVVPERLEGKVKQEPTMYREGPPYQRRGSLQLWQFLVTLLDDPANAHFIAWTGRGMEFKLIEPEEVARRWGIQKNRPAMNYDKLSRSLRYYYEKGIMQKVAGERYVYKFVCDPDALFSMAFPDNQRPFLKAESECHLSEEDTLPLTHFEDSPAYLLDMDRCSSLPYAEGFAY
# Chain of CRX (O43186 whole entry): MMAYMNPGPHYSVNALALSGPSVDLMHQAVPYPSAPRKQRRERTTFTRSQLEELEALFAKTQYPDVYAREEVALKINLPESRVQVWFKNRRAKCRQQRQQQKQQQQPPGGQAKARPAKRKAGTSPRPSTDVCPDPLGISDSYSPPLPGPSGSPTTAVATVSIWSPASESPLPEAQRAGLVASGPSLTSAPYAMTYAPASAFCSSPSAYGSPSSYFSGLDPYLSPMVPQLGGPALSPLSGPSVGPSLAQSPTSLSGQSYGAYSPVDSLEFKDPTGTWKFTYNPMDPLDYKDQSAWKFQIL
sequence,measurement,setting,value
AATCTG,binding signal,FLI1,"1.48 fold enrichment (6-mer frequency, TF over GST control)"
same,binding signal,ELK1,"1.33 fold enrichment (6-mer frequency, TF over GST control)"
same,binding signal,GABPA,"1.49 fold enrichment (6-mer frequency, TF over GST control)"
same,binding signal,ERG,"1.46 fold enrichment (6-mer frequency, TF over GST control)"
same,binding signal,ELF1,"1.48 fold enrichment (6-mer frequency, TF over GST control)"
same,binding signal,EHF,"1.31 fold enrichment (6-mer frequency, TF over GST control)"
same,binding signal,SPI1,"1.42 fold enrichment (6-mer frequency, TF over GST control)"
same,binding signal,SPIB,"1.51 fold enrichment (6-mer frequency, TF over GST control)"
same,binding signal,ELK3,"1.34 fold enrichment (6-mer frequency, TF over GST control)"
same,binding signal,FEV,"1.41 fold enrichment (6-mer frequency, TF over GST control)"
same,binding signal,ETV5,"1.4 fold enrichment (6-mer frequency, TF over GST control)"
same,binding signal,HSF1,"2.17 fold enrichment (6-mer frequency, TF over GST control)"
same,binding signal,SPIC,"1.52 fold enrichment (6-mer frequency, TF over GST control)"
same,binding signal,ELF4,"1.57 fold enrichment (6-mer frequency, TF over GST control)"
same,binding signal,ELK4,"1.55 fold enrichment (6-mer frequency, TF over GST control)"
same,binding signal,ETV2,"1.45 fold enrichment (6-mer frequency, TF over GST control)"
same,binding signal,ELF3,"1.47 fold enrichment (6-mer frequency, TF over GST control)"
same,binding signal,CRX,"2.75 fold enrichment (6-mer frequency, TF over GST control)"
same,binding signal,ETV1,"1.58 fold enrichment (6-mer frequency, TF over GST control)"
